Measured values published in PubChem BioAssay (EPA / NIEHS).
Results filed as inconclusive are left out. Activity calls are given as the source filed them. How the source made its calls: active means hit-call score of the fitted dose curve at least 0.9, where 1 is the maximum; inconclusive means response in the unintended direction; inactive means score below 0.9.

Legend:
[1] = TOX21_p53_BLA_p2_viability: Viability Assessment in the Tox21 HCT-116 p53 Agonism Beta-lactamase Assay, Phase 2 (AID 2283591);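 further: compound exposure lasted 16 h at 37 °C; actives lower the ATP signal meaning cytotoxicity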
Procedure, shortened: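 HCT-116 p53-bla cells (4000/well) rested 5 h at 37C, then received compounds in DMSO (217-fold dilution) for 16 h at 37C, 5% CO2. After the CCF4 read, CellTiter-Glo was added; ATP luminescence was read after 30 min at room temperature.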

[2] = target: Cellular tumor antigen p53 (Homo sapiens) (UniProt P04637); assay: TOX21_p53_BLA_p2_ratio: Tox21 HCT-116 p53 Agonism Beta-lactamase Assay, Ratio, Phase 2 (AID 2283592)
Chain of Cellular tumor antigen p53 (Homo sapiens) (P04637 whole entry, looked up): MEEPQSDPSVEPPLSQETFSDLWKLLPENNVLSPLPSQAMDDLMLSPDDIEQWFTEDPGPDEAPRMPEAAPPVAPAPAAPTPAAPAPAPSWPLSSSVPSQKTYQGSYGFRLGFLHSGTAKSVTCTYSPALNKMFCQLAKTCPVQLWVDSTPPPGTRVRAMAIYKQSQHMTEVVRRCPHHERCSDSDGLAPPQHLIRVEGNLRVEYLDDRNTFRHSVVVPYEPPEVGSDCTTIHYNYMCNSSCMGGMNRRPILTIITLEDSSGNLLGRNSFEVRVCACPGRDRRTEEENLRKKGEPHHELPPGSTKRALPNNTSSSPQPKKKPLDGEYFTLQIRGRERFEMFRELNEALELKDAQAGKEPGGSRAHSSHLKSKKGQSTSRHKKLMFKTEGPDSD
Procedure, shortened: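 Human colon HCT116 cells with an inducible p53 beta-lactamase reporter are exposed to test chemicals for 16 h at 37C. Reporter induction is read as the 460/530 nm emission ratio after CCF4-AM loading, normalized to DMSO.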

[3] = target: Cellular tumor antigen p53 (Homo sapiens) (UniProt P04637); assay: TOX21_p53_BLA_p3_ratio: Tox21 HCT-116 p53 Agonism Beta-lactamase Assay, Ratio, Phase 3 (AID 2283596)
Procedure, shortened: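 HCT116 p53-bla cells (4000/well) given compound in DMSO (217-fold dilution) after 5 h, incubated 16 h at 37C. CCF4-AM substrate 2 h at room temperature; 460/530 nm emission ratio, gain fitted against DMSO.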

[4] = TOX21_p53_BLA_p5_viability: Viability Assessment in the Tox21 HCT-116 p53 Agonism Beta-lactamase Assay, Phase 5 (AID 2283600)
Procedure, shortened: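 Seeded cells (4000/well) settle 5 h before compound addition. Plates then incubate 16 h at 37C, receive FRET substrate for 2 h, and finally CellTiter-Glo, with luminescence measured after a 30 min room-temperature incubation.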

[5] = target: Cellular tumor antigen p53 (Homo sapiens) (UniProt P04637); assay: TOX21_p53_BLA_p4_ratio: Tox21 HCT-116 p53 Agonism Beta-lactamase Assay, Ratio, Phase 4 (AID 2283601)
Procedure, shortened: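 HCT116 cells carrying an inducible beta-lactamase reporter were plated at 4000 cells/well, rested 5 h, then exposed to compounds in DMSO (217-fold dilution) for 16 h at 37C. CCF4-AM substrate was loaded 2 h at room temperature; 460/530 nm emission ratio scored gain-of-signal versus DMSO.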

[6] = TOX21_p53_BLA_p4_viability: Viability Assessment in the Tox21 HCT-116 p53 Agonism Beta-lactamase Assay, Phase 4 (AID 2283597);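 further: hits lower the luminescence signal meaning cytotoxicity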
Procedure, shortened: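 Luminescent ATP readout (CellTiter-Glo, 30 min, room temperature) in the same wells as the p53 bla ratio. HCT116 cells were treated for 16 h at 37C with DMSO-dissolved compounds.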

[7] = target: Cellular tumor antigen p53 (Homo sapiens) (UniProt P04637); assay: TOX21_p53_BLA_p5_ratio: Tox21 HCT-116 p53 Agonism Beta-lactamase Assay, Ratio, Phase 5 (AID 2283599)
Procedure, shortened: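 HCT-116 cells carrying a p53-inducible beta-lactamase reporter were seeded at 4000 cells/well and dosed after 5 h with compound in DMSO (217-fold dilution). After 16 h at 37C, CCF4-AM substrate was added for 2 h, and the 460/530 nm emission ratio was scored as gain-of-signal versus DMSO.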

| SMILES | outcome [1] | outcome [2] | outcome [3] | outcome [4] | outcome [5] | outcome [6] | outcome [7] | AC50 [7] | AC50 [4] |
| --- | --- | --- | --- | --- | --- | --- | --- | --- | --- |
| Oc1ccc(O)c2c(O)cccc12 | inactive | inactive | inactive | inactive | inactive | – | – | – | – |
| CC(C)CCCC(C)CCCC(C)CCCCC(C)CCCC(C)CCCC(C)C (stereo unspecified) | inactive | inactive | inactive | inactive | inactive | – | – | – | – |
| O=C(NC(Cc1cc(=O)[nH]c2ccccc12)C(=O)O)c1ccc(Cl)cc1 (stereo unspecified) | inactive | inactive | inactive | – | inactive | – | – | – | – |
| CC(=O)Oc1cccc(C(=O)O)c1OC(C)=O | inactive | inactive | – | inactive | – | inactive | inactive | – | – |
| CC(C)NC[C@@H](O)COc1ccc(CC(N)=O)cc1 | inactive | inactive | inactive | – | inactive | – | – | – | – |
| CN(CC1(C)CCCO1)S(=O)(=O)c1ccc(Cl)c(S(N)(=O)=O)c1 (stereo unspecified) | inactive | inactive | inactive | inactive | inactive | – | – | – | – |
| NC(CS)C(=O)O (stereo unspecified) | inactive | inactive | inactive | – | inactive | – | – | – | – |
| CCCCOCCOC(=O)COc1cc(Cl)c(Cl)cc1Cl | inactive | inactive | – | – | – | inactive | – | – | – |
| c1ccc2c(c1)OCC(CN1CCCCC1)O2 (stereo unspecified) | inactive | inactive | inactive | – | inactive | – | – | – | – |
| O=S(=O)(O)CCN1CCN(CCO)CC1 | inactive | inactive | inactive | inactive | inactive | – | – | – | – |
| CC(=O)c1cc(C)oc1C | inactive | inactive | – | inactive | inactive | inactive | inactive | – | – |
| CCC(C)=NO[Si](C)(ON=C(C)CC)ON=C(C)CC | inactive | inactive | – | inactive | inactive | inactive | inactive | – | – |
| Cc1cc(Cl)c(C)cc1Cl | inactive | inactive | – | – | inactive | inactive | inactive | – | – |
| O=C=Nc1ccc(Cl)c(Cl)c1 | inactive | inactive | – | inactive | inactive | inactive | inactive | – | – |
| CN1CCN(CCCN2c3ccccc3Sc3ccc(S(=O)(=O)N(C)C)cc32)CC1 | inactive | inactive | – | inactive | inactive | inactive | inactive | – | – |
| Cc1ccccc1OCC1CO1 (stereo unspecified) | inactive | inactive | – | inactive | inactive | inactive | – | – | – |

| SMILES | outcome [1] | outcome [2] | outcome [3] | outcome [4] | outcome [5] | outcome [6] | outcome [7] | AC50 [7] | AC50 [4] |
| --- | --- | --- | --- | --- | --- | --- | --- | --- | --- |
| Cc1ccc(N=Nc2c(O)c(C(=O)O)cc3ccccc23)c(S(=O)(=O)O)c1 | inactive | inactive | – | – | inactive | inactive | inactive | – | – |
| Nc1ncnc(Nc2ccc(Cl)cc2)n1 | inactive | inactive | – | inactive | inactive | inactive | inactive | – | – |
| C=CCCCCCCC=C | inactive | inactive | – | inactive | inactive | inactive | – | – | – |
| CCCCCCCCCCCCCCCCC(C(=O)O)C(O)(CC(=O)O)C(=O)O (stereo unspecified) | inactive | inactive | – | – | inactive | inactive | – | 38.7 µM (active) | 34.3 µM (active) |
| CC1=C2[C@@H]([C@H](C)CC[C@H]2/C=C(\C)C(=O)O)[C@H](O)C1 | inactive | inactive | – | – | inactive | inactive | inactive | – | – |
| O=C1NC(=O)[C@@]2(CCOc3ccc(F)cc32)N1 | inactive | inactive | – | inactive | inactive | inactive | inactive | – | – |
| C=C1c2c(Cl)ccc(O)c2C(O)=C2C(=O)[C@]3(O)C(O)=C(C(N)=O)C(=O)[C@@H](N(C)C)[C@@H]3[C@@H](O)[C@H]12 | inactive | inactive | – | inactive | – | inactive | – | – | – |
| COc1cc(-c2ccc(N=C=O)c(OC)c2)ccc1N=C=O | inactive | inactive | – | – | inactive | inactive | inactive | – | – |
| CC(O)CN(C)C (stereo unspecified) | inactive | inactive | – | – | inactive | inactive | inactive | – | – |
| O=S(=O)(Cl)c1c(Cl)cccc1Cl | inactive | inactive | – | inactive | inactive | inactive | inactive | – | – |
| Cc1cc(C(C)(C)C)c(O)c(C)c1CC1=NCCN1 | inactive | inactive | – | inactive | inactive | inactive | inactive | – | – |
| CC(COc1ccc(C(C)(C)C)cc1)OS(=O)OCCCl (stereo unspecified) | inactive | inactive | – | inactive | inactive | inactive | inactive | – | – |
| CC1c2ccccc2CN1NC(=O)c1ccc(Cl)c(S(N)(=O)=O)c1 (stereo unspecified) | inactive | inactive | – | inactive | inactive | inactive | inactive | – | – |
| O=S(=O)(O)CCS | inactive | inactive | – | inactive | inactive | inactive | inactive | – | – |
| CCc1cn([C@H]2C[C@H](O)[C@@H](CO)O2)c(=O)[nH]c1=O | inactive | inactive | – | inactive | inactive | inactive | inactive | – | – |
